The results in this text go back to PubChem BioAssay (NCI).

Assay [1] can be described thus: NCI Yeast Anticancer Drug Screen. Data for the rad50 strain (AID 155).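 Also: 0% = growth of vehicle-only cultures of the same strain.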 The conditions noted are these: S. cerevisiae rad50 strain growth inhibition, hits give high values. A digest of the protocol:
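Relative growth inhibition (compound vs vehicle) was measured in yeast with a defined repair-gene alteration.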

The nature of assay [2]: NCI Yeast Anticancer Drug Screen. Data for the mec2-1 strain (AID 157). The conditions noted are these: S. cerevisiae mec2-1 strain, hits give high values. An outline of the steps: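 Test agents were screened against the mec2-1 yeast strain, with defined DNA repair or cell cycle alteration. Growth was scored as inhibition against vehicle-only controls.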
Assay [3] is described as follows: NCI Yeast Anticancer Drug Screen. Data for the sgs1 mgt1 strain (AID 161).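 Also: 0% = growth of cultures given vehicle only.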 The note with it: S. cerevisiae sgs1 mgt1 strain, hits give high values. An outline of the steps:
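Inhibition of yeast growth, normalised to vehicle-treated controls, is reported for a strain bearing genetic alterations in DNA damage repair.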

Assay [4] can be described thus: NCI Yeast Anticancer Drug Screen. Data for the cln2 rad14 strain (AID 165).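 Also: 0% = growth equal to vehicle treated cultures.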 The note with it: S. cerevisiae cln2 rad14 strain, hits give high values. A digest of the protocol: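 Growth of compound-exposed yeast (cln2 rad14 genotype) measured and expressed as inhibition relative to vehicle.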
Assay [5] is described as follows: NCI Yeast Anticancer Drug Screen. Data for the bub3 strain (AID 167). The note with it: S. cerevisiae bub3 mutant strain, hits give high values. A digest of the protocol: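 Screening used yeast with an engineered genetic alteration affecting cell cycle control. Compound-exposed cultures were compared with vehicle cultures, and reduced growth was taken as inhibition.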

Assay [6] in a line: NCI Yeast Anticancer Drug Screen. Data for the mlh1 rad18 strain (AID 175). The conditions noted are these: S. cerevisiae mlh1 rad18 strain growth inhibition, hits give high values. A digest of the protocol: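 In this whole-cell yeast screen, a strain with altered DNA damage repair is challenged with compound, and its growth is measured against matched vehicle-treated controls.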

The mark [7] stands for this setting: at 5.0 µM (retest, dose inferred, filed as 0.5).
Where [8] appears, read: at 50.0 µM (retest, dose inferred, filed as 5.0).

This is part of a sample that, as a whole, favours compounds with a hit. Of some 79,000 tested, about 15% had one in any assay. A number with no mark means an inactive call. Activity calls are given as the source filed them. Rule as the data show it: active = growth inhibition above about 70%; inactive = the rest.

Regarding `CC(C)(C)c1ccc(OC(=O)Nc2ccc(Cl)cc2[N+](=O)[O-])c(Br)c1`, the growth inhibition in assay [1] (setting [7]) is -31%; in assay [1] (setting [8]), 32%; in assay [1] (at 50.0 µM) it was 33%; in assay [2] (setting [7]), 2%; in assay [2] (setting [8]), 9%; in assay [2] (at 50.0 µM), 64.2%. In addition, the growth inhibition in assay [3] (setting [7]) is 3%; in assay [3] (setting [8]), 37%; in assay [3] (at 50.0 µM), 68.5%; in assay [4] (setting [7]) it was 3%; in assay [4] (setting [8]) it was 7%; in assay [4] (at 50.0 µM) it was 90.8% (active). The growth inhibition is 1% in assay [5] (setting [7]); 14% in assay [5] (setting [8]); 20.1% in assay [5] (at 50.0 µM); 10% in assay [6] (setting [7]); 38% in assay [6] (setting [8]); 77.5% (active) in assay [6] (at 50.0 µM).

For `COC(=O)c1c(C(N)=O)c(C)n(NC(=O)c2ccccc2)c1C`, the growth inhibition was -6% in assay [1] (setting [7]); 4% in assay [1] (setting [8]); 5.75% in assay [1] (at 50.0 µM); -5% in assay [2] (setting [7]); -1% in assay [2] (setting [8]); 2.7% in assay [2] (at 50.0 µM). The growth inhibition in assay [3] (setting [7]) is -6%; in assay [3] (setting [8]) it was 0%; in assay [3] (at 50.0 µM), 11.1%; in assay [4] (setting [7]) it was -4%; in assay [4] (setting [8]), 6%; in assay [4] (at 50.0 µM), 38.9%. Moreover, the growth inhibition in assay [5] (setting [7]) was -4%; in assay [5] (setting [8]), 3%; in assay [5] (at 50.0 µM), -2.65%; in assay [6] (setting [7]) it was -4%; in assay [6] (setting [8]), 0%; in assay [6] (at 50.0 µM), 11.5%.

Regarding `O=[N+]([O-])c1cc(I)c(O)c(/C=N/NS(=O)(=O)c2ccc(Cl)cc2)c1`, the growth inhibition in assay [1] (setting [7]) was -3%; in assay [1] (setting [8]), 11%; in assay [1] (at 50.0 µM), 88.5% (active); in assay [2] (setting [7]), -8%; in assay [2] (setting [8]) it was 1%; in assay [2] (at 50.0 µM), 75.1% (active). Also, the growth inhibition in assay [3] (setting [7]) was -1%; in assay [3] (setting [8]), 17%; in assay [3] (at 50.0 µM), 77.7% (active); in assay [4] (setting [7]), -9%; in assay [4] (setting [8]) it was -1%; in assay [4] (at 50.0 µM), 62.2%. Besides, the growth inhibition is -6% in assay [5] (setting [7]); -1% in assay [5] (setting [8]); 72% (active) in assay [5] (at 50.0 µM); -2% in assay [6] (setting [7]); 4% in assay [6] (setting [8]); 91.8% (active) in assay [6] (at 50.0 µM).

Take `CCc1c(Nc2ccccc2C)[nH]c(N)nc1=S`: the growth inhibition was -2% in assay [1] (setting [7]); -32% in assay [1] (setting [8]); -6.6% in assay [1] (at 50.0 µM); -2% in assay [2] (setting [7]); -7% in assay [2] (setting [8]); 5.35% in assay [2] (at 50.0 µM). Moreover, the growth inhibition in assay [3] (setting [7]) is -1%; in assay [3] (setting [8]) it was -7%; in assay [3] (at 50.0 µM), 12.4%; in assay [4] (setting [7]), -7%; in assay [4] (setting [8]) it was -15%; in assay [4] (at 50.0 µM), -7%. Moreover, the growth inhibition in assay [5] (setting [7]) was -4%; in assay [5] (setting [8]) it was 8%; in assay [5] (at 50.0 µM), 77.2% (active); in assay [6] (setting [7]), -1%; in assay [6] (setting [8]) it was -7%; in assay [6] (at 50.0 µM) it was -12.4%.

Regarding `O=C(CNC(=O)c1ccccc1)Oc1c(Cl)c(Cl)c(Cl)c(Cl)c1Cl`, the growth inhibition in assay [1] (setting [7]) was 12%; in assay [1] (setting [8]) it was 61%; in assay [1] (at 50.0 µM), 75% (active); in assay [2] (setting [7]), 42%; in assay [2] (setting [8]), 82% (active); in assay [2] (at 50.0 µM), 74.8% (active). The growth inhibition in assay [3] (setting [7]) was 38%; in assay [3] (setting [8]) it was 89% (active); in assay [3] (at 50.0 µM) it was 90.8% (active); in assay [4] (setting [7]), 7%; in assay [4] (setting [8]) it was 42%; in assay [4] (at 50.0 µM), 65.9%. Besides, the growth inhibition was 1% in assay [5] (setting [7]); 45% in assay [5] (setting [8]); 34% in assay [5] (at 50.0 µM); 50% in assay [6] (setting [7]); 90% (active) in assay [6] (setting [8]); 77.5% (active) in assay [6] (at 50.0 µM).

For `Cc1occc1C(=S)Nc1ccc(Cl)c(C(=O)OCC(C)C)c1`, the growth inhibition in assay [1] (setting [7]) was 28%; in assay [1] (setting [8]) it was 59%; in assay [1] (at 50.0 µM), 61.3%; in assay [2] (setting [7]), 19%; in assay [2] (setting [8]), 45%; in assay [2] (at 50.0 µM), 55.1%. The growth inhibition in assay [3] (setting [7]) was 34%; in assay [3] (setting [8]), 71% (active); in assay [3] (at 50.0 µM), 58.8%; in assay [4] (setting [7]), 25%; in assay [4] (setting [8]), 71% (active); in assay [4] (at 50.0 µM), 57.6%. Besides, the growth inhibition is 30% in assay [5] (setting [7]); 78% (active) in assay [5] (setting [8]); 57.1% in assay [5] (at 50.0 µM); 33% in assay [6] (setting [7]); 73% (active) in assay [6] (setting [8]); 41.3% in assay [6] (at 50.0 µM).

Consider `CC(C)CCCCCCCCCCCCC(=O)NCC(=O)NC1C(C)OC(Nc2ncnc3nc[nH]c23)C(O)C1O` (centres undefined), for which the growth inhibition in assay [1] (setting [7]) is 22%; in assay [1] (setting [8]) it was 22%; in assay [1] (at 50.0 µM), 29.1%; in assay [2] (setting [7]), 54%; in assay [2] (setting [8]) it was 32%; in assay [2] (at 50.0 µM), 9.55%. Further, the growth inhibition in assay [3] (setting [7]) is 43%; in assay [3] (setting [8]), 45%; in assay [3] (at 50.0 µM), 34.5%; in assay [4] (setting [7]), 5%; in assay [4] (setting [8]) it was 10%; in assay [4] (at 50.0 µM), 2.2%. The growth inhibition in assay [5] (setting [7]) is 58%; in assay [5] (setting [8]), 23%; in assay [5] (at 50.0 µM), 77.1% (active); in assay [6] (setting [7]) it was 52%; in assay [6] (setting [8]), 35%; in assay [6] (at 50.0 µM) it was 19.4%.

For the molecule `N#Cc1c(-c2ccc(Cl)cc2)c(-c2ccc(Cl)cc2)nn(CCOC(=O)CCC(=O)O)c1=O`, the growth inhibition is 8% in assay [1] (setting [7]); 76% (active) in assay [1] (setting [8]); 89% (active) in assay [1] (at 50.0 µM); -3% in assay [2] (setting [7]); 76% (active) in assay [2] (setting [8]); 88.8% (active) in assay [2] (at 50.0 µM). The growth inhibition in assay [3] (setting [7]) is 22%; in assay [3] (setting [8]), 66%; in assay [3] (at 50.0 µM) it was 78.1% (active); in assay [4] (setting [7]) it was -3%; in assay [4] (setting [8]), 86% (active); in assay [4] (at 50.0 µM), 85.2% (active). Besides, the growth inhibition in assay [5] (setting [7]) was 16%; in assay [5] (setting [8]), 83% (active); in assay [5] (at 50.0 µM) it was 84% (active); in assay [6] (setting [7]), 8%; in assay [6] (setting [8]), 81% (active); in assay [6] (at 50.0 µM) it was 87% (active).
